Screen size: about 62,000 compounds; about 35 (0.06%) were called active. This is one part of a sample in which actives are shown more often than they occur. A number with no mark means an inactive call. Rule as the data show it: active = inhibition above about 32% (passing the limit was not always enough); inconclusive = no clear call, values can overlap the other calls.
biological target: Cathepsin S (Homo sapiens) (UniProt P25774); test: inhibitors of human cathepsin S, biochemical, compound mixtures (AID 501); conditions: recombinant cathepsin S, AMC dipeptide fluorescence, pooled mixtures; hits give high values;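 tested at 5 µM per compound within 10-compound mixtures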;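 also: 0% = enzyme without compound and 100% = blank without enzyme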
Sequence (P25774 115-331 limits assumed): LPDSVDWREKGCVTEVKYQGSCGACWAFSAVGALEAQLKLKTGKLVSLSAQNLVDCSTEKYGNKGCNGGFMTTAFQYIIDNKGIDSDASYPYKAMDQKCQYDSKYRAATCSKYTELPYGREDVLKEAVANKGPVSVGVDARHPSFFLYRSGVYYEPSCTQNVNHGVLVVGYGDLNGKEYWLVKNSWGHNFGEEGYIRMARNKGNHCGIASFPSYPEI

SMILES	inhibition
CCOc1ccc(NC(=O)CSc2nc3c(c(=O)n2-c2ccccc2OC)SCC3)cc1	-11.1%
CCOC(=O)c1c(C)[nH]c(C)c1C(=O)CSc1nc(N)cc(N)n1	5.32%
O=C(NCCCN1CCN(Cc2ccccc2)CC1)C1CCN(S(=O)(=O)N2CCCC2)CC1	17.9%
CCOc1ccc(NC(=O)Nc2ccc(N(C)C(C)=O)cc2)cc1	-16.6%
O=C(C1CCCO1)N(Cc1ccccc1)c1ccccc1 (stereo not drawn)	-2.27%
C=CCN1C(=O)C(O)(CC(=O)c2ccc(Cl)cc2)c2ccccc21 (stereo not drawn)	-18%
CCN(CC)S(=O)(=O)c1ccc2nc(CSc3nnnn3-c3ccc(O)cc3)[nH]c2c1	-6.33%
CCOC(=O)CSc1nccc(N(C)C)c1C#N	14.4%
Cc1cccc(N2CCN(Cc3c(C)n(C)n(-c4ccccc4)c3=O)CC2)c1C	-2.31%
CC1(C)CCCC2=C1CC1C(=O)N(c3ccccc3)C(=O)C1C2 (stereo not drawn)	8.69%
CCn1c(SCC(=O)Nc2cc(C)ccc2C)nnc1-c1cnccn1	-6.74%
COc1ccc(C(c2nnnn2Cc2cccs2)N2CCN(c3ccccc3)CC2)cc1OC (stereo not drawn)	-6.06%
CSc1sc(C)cc1C1C(C#N)=C(N)N(c2cccnc2)C2=C1C(=O)CCC2 (stereo not drawn)	1.56%
Cc1cccc(N2CCN(C(c3ccccc3)c3nnnn3CC3CCCO3)CC2)c1C (stereo not drawn)	6.28%
COC(=O)CN(c1nc(C)c(Cl)c(OC)n1)S(=O)(=O)c1ccc(C)cc1	3.91%
O=C(NCCc1ccco1)c1nn(Cc2ccccc2)c(=O)c2ccccc12	11.9%
CC(NC(=O)c1ccco1)C(=O)Nc1nc(-c2ccccn2)cs1 (stereo not drawn)	12%
Cn1c(=O)[nH]c(=O)c2c1nc(CN(Cc1ccccc1)Cc1ccccc1)n2CCN1CCOCC1	2.01%
CCc1nnc(NC(=O)CSc2nnc(-c3ccncc3)n2Cc2ccccc2)s1	15.4%
NC(=O)c1ccsc1NC(=O)c1ccco1	7.91%
O=C(C1CCN(c2nnc(-n3cccc3)s2)CC1)N1CCc2ccccc2C1	4.27%
CCOc1ccc(C2C(C(=O)O)c3ccccc3C(=O)N2CCN2CCOCC2)cc1 (stereo not drawn)	39.9%
COc1ccc(C(=O)Cn2nnc(-c3ccc(N4CCOCC4)cc3)n2)cc1OC	8.22%

SMILES	inhibition
Cn1c(=NC(=O)CSCC(=O)N2CCCCC2)sc2ccccc21	6.42%
Cc1cc(N2CCCC2=O)cc(C)c1S(N)(=O)=O	14%
COC(=O)C1(S(=O)(=O)C2(C(=O)OC)CCCC2)CCCC1	-5.82%
O=C(c1ccc2c(c1)C(=O)N(c1ccc(Cl)cc1)C2=O)N1CCN(c2ccccn2)CC1	2.28%
COc1ccc(-c2ccc(-c3noc(-c4ccncc4)n3)c(OC)n2)cc1	6.8%
CC1(C)CC(CCC(=O)Nc2ccccc2Cl)C(=O)O1 (stereo not drawn)	-3.38%
FC(F)Oc1ccccc1C1CC(c2ccc(Br)s2)Nc2ncnn21 (stereo not drawn)	1.68%
CC(C)NS(=O)(=O)c1ccc(OCC(=O)Nc2ccc3c(c2)OCCO3)cc1	22.9%
CC1(C)SC2c3ccccc3C(=O)N2[C@@H]1C(=O)NCc1ccco1 (stereo partly drawn)	-3.88%
O=C(O)C1CCCN(S(=O)(=O)c2cccc3cccnc23)C1 (stereo not drawn)	-4.15%
CCOc1ccc(-c2nnc(-c3ccco3)o2)cc1	-3.01%
Cc1ccc(C(=O)NCC(=O)O)cc1S(=O)(=O)N1CCCCC1	-10.7%
CCC(=O)NC(=Nc1nc2ccccc2s1)NC(=O)CC	-2.2%
Cn1c(=O)c(C(=O)Nc2ncccn2)c(O)c2ccccc21	-4.57%
Cc1nnc(N(Cc2ccco2)C(=O)c2ccno2)s1	-4.35%
O=c1/c(=C/c2ccc(CNS(=O)(=O)c3ccccc3)o2)sc2n1CCN=2	-0.38%
CC12COC3(C(=O)Nc4ccc(Cl)cn4)CC1CCC32C (stereo not drawn)	-6.89%
COC(=O)c1[nH]c2cccc(C)c2c1NC(=O)CN1CCCc2ccccc21	51.2% (active)
CCOc1ccccc1Nc1nnc(SCC(=O)Nc2cc(C)on2)s1	8.96%
Cc1nc(NC(=O)CCC(=O)O)sc1C(=O)N(C)C	-4.56%
CSCCC(NS(=O)(=O)/C=C/c1ccccc1)C(=O)N1CCC(C)CC1 (stereo not drawn)	-1.31%
Cc1ccc(-c2nnc(SC(C)C#N)n2N)cc1 (stereo not drawn)	-1.33%
CC1CCCC(C)N1CCCNC(=O)c1cc2c(=O)n(C)c3ccccc3c2n1C (stereo not drawn)	7.08%

SMILES	inhibition
O=C(O)c1ccc(-n2cccc2)cc1O	5.17%
Cc1cc(=O)n2nc(N3CCCC(C(=O)NCCC4=CCCCC4)C3)sc2n1 (stereo not drawn)	19.8%
COc1ccc(-c2noc(CN(C)S(=O)(=O)c3ccc(C)cc3)n2)cc1	8.41%
COC(=O)c1[nH]c2ccccc2c1NC(=O)CN1CCCc2ccccc21	15.9%
CCn1cc(C(=O)NCc2ccc(OC)cc2OC)c(=O)c2ccc(C)nc21	0.185%
C=C(C)Cn1c(N2CCCC2)nc2c1c(=O)[nH]c(=O)n2C	-0.005%
CCN(C(=O)CSc1ncn[nH]1)c1cccc2ccccc12	2.39%
CC1CCCC(NC(=O)CN2CCN(Cc3ccc(Cl)cc3)C2=O)C1C (stereo not drawn)	-3.54%
O=C(NCc1ccccn1)Nc1ccc(F)cc1	17.6%
CCc1cc(=O)oc2cc(C)cc(OC(C)C(=O)O)c12 (stereo not drawn)	-5.16%
CCOc1ccc(OCC)c(NC(=O)CN(C)S(=O)(=O)c2cccc3nsnc23)c1	-22.2%
CCN(CCCCOC(=O)c1ccc(OC)c(OC)c1)C(C)Cc1ccc(OC)cc1 (stereo not drawn)	14.3%
O=C(CCCn1c(=O)[nH]c2cc(Cl)ccc2c1=O)NCCN1CCN(c2ccccc2)CC1	13.6%
COc1ccc(-c2csc(N3CCN(Cc4ccc5c(c4)OCO5)CC3)n2)cc1	-3.99%
CCc1ccccc1NC(=O)c1cccs1	8.09%
CCOC(=O)C1(c2ccccc2)NC(c2ccc(N(C)C)cc2)C2C(=O)N(C)C(=O)C21 (stereo not drawn)	12.2%
CC(C)COC(=O)C1C2C=CC3(CN(C(C)c4ccc(Br)cc4)C(=O)C13)O2 (stereo not drawn)	14.7%
CN1CCN(Cc2c(O)ccc3c2oc(=O)c2ccccc23)CC1	6.08%
Cc1ccc(S(=O)(=O)N2CCCC2C(=O)NCc2ccco2)cc1 (stereo not drawn)	12.5%
COc1ccc(N(CC(=O)NC(C)(C)C)C(=O)c2ccco2)cc1	10.2%
O=C(Cn1nnc(-c2ccccc2)n1)NCc1ccccc1	3.11%
COc1ccccc1C(=O)N1CCN=C1SCc1cccnc1	3.41%
CCOC(=O)C1CCCN(C(=O)Cn2ncc3c(=O)oc4ccc(C)cc4c32)C1 (stereo not drawn)	7.33%

SMILES	inhibition
COC(CCN(C)C)(c1ccccc1)c1ccccc1	-4.38%
COc1cc(Cl)cc(C2NC(=O)NC(C)=C2C(=O)NCc2ccccc2)c1O (stereo not drawn)	7.15%
Fc1ccc2[nH]c3c(N4CCN(Cc5ccc6c(c5)OCO6)CC4)ncnc3c2c1	-6.06%
CC(C)Nc1nc(N(c2ccccc2)c2ccccc2)nc(-n2ccnc2)n1	-8.9%
CCOC(=O)CSc1nnc(CNc2nc(-c3ccccc3)cs2)n1C	-5.74%
O=C(O)C1CC=CCC1C(=O)NCCc1ccccc1 (stereo not drawn)	-14.2%
O=C(O)CSCNC(=O)CC12CC3CC(CC(C3)C1)C2	1.12%
CCC(C)Sc1nnc(-c2c[nH]c3ccccc23)n1CCOC (stereo not drawn)	-1.22%
CCOC(=O)C1CCN(C(=O)C2CCN(S(=O)(=O)CC)CC2)CC1	6.47%
Cc1ccc(S(=O)(=O)NCc2cn3ccsc3n2)c(C)c1	-2.17%
COc1ccc(N(CC(=O)NC2CCCCCCC2)S(=O)(=O)c2c(C)nn(C)c2C)cc1	-2.48%
CC(CNC(=O)c1ccc(Br)o1)NC(=O)c1ccc(Br)o1 (stereo not drawn)	6.17%
CC1CCCC(N2CCN(C(=O)c3ccc(F)cc3)CC2)C1 (stereo not drawn)	-4.6%
CCN(CC)C(=O)CSc1nnc(-c2ccc(S(=O)(=O)NCc3ccccc3Cl)cc2)o1	6.42%
CC(CCc1ccccc1)NC(=O)c1ccc(Br)o1 (stereo not drawn)	-7.32%
Cc1cc(C(F)(F)F)nn1-c1nc(-c2ccco2)cc(C(F)(F)F)n1	7.66%
Cc1ccsc1C(C(=O)NC1CCCCC1)N(C(=O)Cc1cccs1)C1CC1 (stereo not drawn)	6.71%
Nc1nnc(C2CCCC2)s1	14.3%
O=C(Nc1cccnc1)c1noc2c1CCCCC2	10.9%
Cc1nc(N2CCCC2C(=O)O)c2oc3ccccc3c2n1 (stereo not drawn)	8.31%
CCOc1cc(C(=O)Nc2ncccn2)cc(OCC)c1OCC	31.7%
COc1ccc(CCn2c(NCCCN3CCOCC3)nc3c2c(=O)[nH]c(=O)n3C)cc1	5.43%
CCC(C)n1[nH]c(=O)c2c(C)cc(C)nc21 (stereo not drawn)	12.4%

SMILES	inhibition
Cc1nnc(C)n1/N=C/c1ccc(C(C)C)cc1	5.16%
O=c1cc(CO)oc(CN2CCC(Cc3ccccc3)CC2)c1O	4.81%
CC1(C)Cc2ccccc2-c2nnc(-c3cccc(O)c3)n21	-3.6%
NC(=O)Cn1c(=O)oc2ccccc21	0.705%
COc1ccc(-n2ncc3c(N4CCc5ccccc54)ncnc32)cc1	-6.55%
CCOC(=O)C1=C(CNC2CCCCC2)NC(=O)NC1c1cc(C)ccc1C (stereo not drawn)	-0.495%
Cc1nnc(SCCCn2c(N3CCCCC3)nc3c2c(=O)[nH]c(=O)n3C)s1	37.6% (active)
Cn1c(C(=O)NCCc2ccsc2)cc2c(=O)n(C)c3ccccc3c21	-2.9%
CC(C)n1c(C(O)c2ccccc2)nc2ccccc21 (stereo not drawn)	-7.12%
CC1(C)CC(=O)C(C=NCc2cccnc2)=C(O)C1	-6.24%
c1ccc2c(c1)OCC(CNc1ncnc3nc[nH]c13)O2 (stereo not drawn)	-0.615%
CC1CC(c2ccccc2)n2nc(NC(=O)c3cccs3)nc2N1 (stereo not drawn)	7.8%
COCCn1c(=O)[nH]c2cc(C(=O)NCc3cccnc3)ccc2c1=O	4.14%
Cn1c(=NC(=O)CSCC(=O)N2CCOCC2)sc2ccccc21	14.7%
Cn1c(C(=O)NCCCN2CCN(c3cccc(Cl)c3)CC2)cc2c(=O)n(C)c3ccccc3c21	33% (active)
COc1cccc(N(CC(=O)NC2CCCC2)C(=O)Cn2nnc(-c3ccc(C)cc3)n2)c1	-32.1%
CCOc1ccc(CC(=O)Nc2ccc(S(=O)(=O)Nc3cc(C)on3)cc2)cc1OCC	-4.34%
CC(C)OCCCNC(=O)CNC(=O)c1cccs1	15.3%
CN1CCN(CC(O)COCc2ccc3c(c2)OCO3)CC1 (stereo not drawn)	5.75%
CC(=O)NCCc1ccc(S(=O)(=O)N(C)C2CCS(=O)(=O)C2)cc1 (stereo not drawn)	30%
Cc1cccc(N2CCN(C(=O)c3cc4c(=O)[nH]c5ccccc5c4n3C)CC2)c1C	16.8%

Source: PubChem BioAssay AID501 (PCMD, 2006)
